Only some compounds are listed: those with a hit (about 6.1% of all), similar ones and a draw of the others.
D1 agonist = Allosteric Agonists of the Human D1 Dopamine Receptor: qHTS; D(1A) dopamine receptor (Homo sapiens), P21728; HEK293 T-REx D1 cells, calcium flux, agonist mode; activation, % at 2 µM; 360,000 tested, 1% active; AID 504660, 2011; in the data active means activation above about 30%; further: 0% is about no effect
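Inducible HEK293 T-REx D1 cells, force-coupled to calcium signalling, were plated at 4000 cells/well with tetracycline and held overnight at 30 C. After no-wash calcium dye loading, compound-evoked calcium rise over 180 s flagged agonists.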
DRD3 antagonist = qHTS of D3 Dopamine Receptor Antagonist: qHTS; D3R cells, DiscoveRx beta-arrestin luminescence, antagonist mode; active compounds read low; max response, negative = inhibition, %; 360,000 tested, 2.5% active; D(3) dopamine receptor (Homo sapiens), P35462; in the data active means max response below about -50%; inconclusive means no clear call, values can overlap the other calls; further: on the % scale 0 is the no-effect control and ±100 the full control effect
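Cells expressing the human receptor were seeded at 1500 cells/well, incubated overnight at 37 degrees C in 5% CO2, then exposed to library compounds with dopamine controls for 90 minutes at 37 degrees C before luminescent detection.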
D1 antagonist = Antagonist of Human D 1 Dopamine Receptor: qHTS; D(1A) dopamine receptor (Homo sapiens), P21728; AID 504652, 2011; activity change, negative = inhibition, % at 10 µM; HEK293 TREx D1 cells, calcium flux, dopamine EC80; active compounds read low; 360,000 tested, 3.2% active; in the data active means activity change below about -30%; further: on the % scale 0 is the no-effect control and ±100 the full control effect
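Compound effects on dopamine-evoked calcium signalling were measured in tetracycline-induced HEK293 Trex D1 cells. Dopamine at EC80 followed a 180 s compound pre-read, and fluorescence was tracked kinetically for 180 s more.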
D1 potentiator = Potentiators of Human D1 Dopamine Receptor: qHTS. D(1A) dopamine receptor (Homo sapiens), P21728. HEK293 TREx D1 cells, calcium flux, dopamine EC20 potentiation. potentiation, % at 10 µM. 360,000 tested, 0.036% active; in the data active means potentiation above about 30%; further: 0% is about no effect
D3 ag = qHTS of D3 Dopamine Receptor Agonist: qHTS; 410,000 tested, 0.58% active; max activation, %; D3R DiscoveRx beta-arrestin cells, luminescence, 90 min; D(3) dopamine receptor (Homo sapiens), P35462; in the data active means max activation above about 30%; further: 0% is about no effect
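Cells at 1500/well, incubated overnight, then treated with pinned compounds (dopamine as control) for 90 min at 37 degrees C. DiscoveRx reagent added for 30 - 60 minutes at room temperature; luminescence read.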
ERG Ets-DNA blk = qHTS for Small Molecule Inhibitors of the ERG Ets/DNA interaction | fluorescence polarization, His-ERG Ets domain / labelled DNA | AID 624246, 2012 | Potency, µM (doses to about 76.9 µM), for the others: top-dose FP activity, negative = inhibition, usual class: inhibitors | 370,000 tested, 0.028% active | Transcriptional regulator ERG (Homo sapiens), P11308; active means well fitted inhibition curve with a large enough effect in the polarisation, with a control signal flat; inconclusive means small, poorly fitted or top-dose-only effect, or effect the other way, or a change in a side signal; inactive means no such curve, though single readings can be large or run the other way; the % refers to the polarisation;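 further: polarization taken with two DNA probes labelled with fluorescein and Texas red; potency means the concentration at half of the fitted maximal effect; % of control where 0% means no effect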
Target sequence (P11308 whole entry, looked up, the tested form may be a part): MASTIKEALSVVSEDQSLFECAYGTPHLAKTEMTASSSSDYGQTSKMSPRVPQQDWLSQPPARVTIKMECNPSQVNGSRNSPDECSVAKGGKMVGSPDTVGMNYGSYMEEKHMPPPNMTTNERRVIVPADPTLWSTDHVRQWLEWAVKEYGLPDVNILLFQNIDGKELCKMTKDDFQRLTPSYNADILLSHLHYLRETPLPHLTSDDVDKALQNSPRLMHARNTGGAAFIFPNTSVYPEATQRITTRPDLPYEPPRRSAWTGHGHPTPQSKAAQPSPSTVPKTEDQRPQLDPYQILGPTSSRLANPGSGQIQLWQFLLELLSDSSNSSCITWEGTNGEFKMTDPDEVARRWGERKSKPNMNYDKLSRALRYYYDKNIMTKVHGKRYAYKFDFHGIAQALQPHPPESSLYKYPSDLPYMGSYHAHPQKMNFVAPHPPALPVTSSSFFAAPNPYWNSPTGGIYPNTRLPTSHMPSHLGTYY
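His-tagged ERG Ets domain (1 uM in the protein solution; 300mM KCl, 50mM Tris-HCl, 1mM EDTA, 1mM DTT, pH 7.5) received compound, then a probe mix of 5 nM fluorescein-DNA and 100nM Texas-615-DNA. Fluorescence polarization was read for both dyes.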
* = called active by the depositor.

Screening COC(=O)c1ccccc1NS(=O)(=O)c1ccc2c(c1)oc(=O)n2C returned D1 agonist 3, DRD3 antagonist 2, D1 antagonist 5, D1 potentiator -22, D3 ag 3 and ERG Ets-DNA blk -4%.
Screening COc1cc(-c2ccc3c(=O)c4ccccc4n(C)c3c2)cc(OC)c1OC returned D1 agonist 0, DRD3 antagonist 149, D1 antagonist -8, D1 potentiator -3, D3 ag 68* and ERG Ets-DNA blk 0%.
O=C(Cn1[nH]c(=O)c2ccccc2c1=O)NC1CCN(Cc2ccccc2)CC1 was read as D1 agonist 3, DRD3 antagonist -72*, D1 antagonist 13, D1 potentiator 4, D3 ag -8 and ERG Ets-DNA blk -10%.
`O=C(CN1CCN(Cc2ccccc2Cl)C1=O)NCCc1ccc(Cl)cc1` gave D1 agonist 3, D1 antagonist -33*, D1 potentiator -1, D3 ag -2 and ERG Ets-DNA blk -2%.
C=CCn1c(-c2ccc(Cl)cc2)c[nH]c1=S was read as D1 agonist 5, DRD3 antagonist -109*, D1 antagonist 3, D1 potentiator -3, D3 ag -1 and ERG Ets-DNA blk -6%.
`COc1cccc(NC(=O)C(OC(=O)CNC(=O)c2ccccc2)c2ccccc2)c1` (stereo unspecified) gave D1 agonist -1, D1 antagonist 19 and D1 potentiator 7.
Cc1ccc(S(=O)Cc2nc(-c3ccc(C(=O)NC(C)c4ccccc4)cc3)oc2C)cc1 (stereo unspecified) was read as D1 agonist 3, D1 antagonist -5, D1 potentiator 2, D3 ag -20 and ERG Ets-DNA blk -7%.
Screening CCc1ccc(-c2nc(CN3CCC(C(=O)NCCc4ccc(OC)c(OC)c4)CC3)c(C)o2)cc1 returned D1 agonist 30*, DRD3 antagonist -9, D1 antagonist -25, D1 potentiator -6, D3 ag 0 and ERG Ets-DNA blk 2%.
Screening CC(CC(=O)N1CCN(c2ccccc2)CC1)S(=O)(=O)c1ccc2c(c1)NC(=O)CO2 (stereo unspecified) returned D1 agonist 7, DRD3 antagonist 9, D1 antagonist -48*, D1 potentiator -2, D3 ag 6 and ERG Ets-DNA blk -5%.
Cc1onc(-c2ccccc2)c1C(=O)Nc1c(C)n(C)n(-c2ccccc2)c1=O was read as D1 agonist 0, DRD3 antagonist 12, D1 antagonist -5, D1 potentiator 0, D3 ag 3 and ERG Ets-DNA blk -13%.
`O=[S+]([O-])(c1ccc2c(c1)OCCO2)N1CCN([S+](=O)([O-])c2ccccc2Br)CC1` gave D1 agonist 3, D1 antagonist -4 and D1 potentiator 10.
Screening CCOC(=O)C1CCN(C(=O)Nc2ccc3nccnc3c2)CC1 returned D1 agonist 1, DRD3 antagonist -28, D1 antagonist 1, D1 potentiator -11, D3 ag 0 and ERG Ets-DNA blk -4%.
Screening CC(=O)c1ccc(NS(=O)(=O)c2ccc3c(c2)CCC(=O)N3)cc1 returned D1 agonist 4, DRD3 antagonist 0, D1 antagonist -16, D1 potentiator 0, D3 ag -2 and ERG Ets-DNA blk -12%.
`O=C1c2ccccc2C(=O)N1c1ccc(S(=O)(=O)N2CCCCC2)cc1` gave D1 agonist 2, DRD3 antagonist 1, D1 antagonist 14, D1 potentiator -6, D3 ag 5 and ERG Ets-DNA blk 2%.
Screening O=C(Nc1ccc(Oc2cccc(C(F)(F)F)c2)nc1)c1ccco1 returned D1 agonist 12, DRD3 antagonist 10, D1 antagonist -41*, D1 potentiator -1, D3 ag 10 and ERG Ets-DNA blk -2%.
Screening CC(C)C[C@H]1CNC(=O)C(=O)N1CC1CCN(CCc2ccc(-c3ccccc3)cc2)CC1 returned DRD3 antagonist -60*, D3 ag -45 and ERG Ets-DNA blk -8%.
O=c1c2cc(-c3ccccc3)sc2nc2n1N=C(c1ccccc1)CS2 was read as D1 agonist 4, DRD3 antagonist -6, D1 antagonist 24, D1 potentiator 3, D3 ag -1 and ERG Ets-DNA blk 9%.
COc1ccccc1Nc1nn2c(=O)c3ccc(C(=O)NC(C)c4ccccc4)cc3nc2s1 (stereo unspecified) was read as D1 agonist 1, D1 antagonist 1, D1 potentiator -1, D3 ag -19 and ERG Ets-DNA blk 0%.
Cc1c(NC(=O)C(C)OC(=O)c2ccc(NC(=O)CC#N)cc2)c(=O)n(-c2ccccc2)n1C (stereo unspecified) was read as D1 agonist 2, DRD3 antagonist 5, D1 antagonist -33*, D1 potentiator 1, D3 ag 11 and ERG Ets-DNA blk 12%.
`O=C(NC(c1ccc(Cl)cc1)c1ccccn1)C1CCN(CCOc2ccc(Cl)cc2Cl)CC1` (stereo unspecified) gave DRD3 antagonist -77* and D3 ag -11.
For CC1=C(C(N)=O)C(c2ccccc2)n2nc(-c3ccncc3)nc2N1 (stereo unspecified) the results were D1 agonist 2, DRD3 antagonist -9, D1 antagonist 9, D1 potentiator -4, D3 ag -1 and ERG Ets-DNA blk 5%.
Screening O=C(O)CSCC(=O)N1CCCN(c2nccc(C(F)(F)F)n2)CC1 returned D1 agonist 2, DRD3 antagonist 5, D1 antagonist -4, D1 potentiator -1, D3 ag 9 and ERG Ets-DNA blk -7%.
Screening O=C(C(=O)N1CCN(c2ccccc2)CC1)c1c[nH]c2ccccc12 returned D1 agonist 1, DRD3 antagonist -8, D1 antagonist 5, D1 potentiator -2, D3 ag -3 and ERG Ets-DNA blk 13%.
Screening COC(=O)c1ccc(Sc2nnnn2-c2ccccc2)c([N+](=O)[O-])c1 returned D1 agonist 2, DRD3 antagonist -21, D1 antagonist -12, D1 potentiator 0, D3 ag -15 and ERG Ets-DNA blk -3%.
COc1ccc(-c2cc(C(F)(F)F)nc(N3CCOCC3)n2)cc1OC was read as D1 agonist 1, DRD3 antagonist 5, D1 antagonist 1, D1 potentiator -7, D3 ag 2 and ERG Ets-DNA blk -3%.

High-throughput results (PubChem)
